Each structure is given as a SMILES string. A number with no mark means an inactive call. Results filed as inconclusive are left out. Calls of active or inactive are those of the source. Unless noted, calls follow the shape of the dose curve; as a rule, active = well fitted curve in either direction with a large enough effect (not every such curve was filed as active); inconclusive = small, poorly fitted or top-dose-only effect, or another doubt; inactive = flat fitted curve, though single readings scatter.

The nature of experiment [1]: AP1 Signaling Pathway (AID 357). Also: % is scaled to controls: 0 for no effect and ±100 for the full control effect. The note with it: ME-180 AP-1-bla reporter, EGF-induced, beta-lactamase ratio, 5 h; at 17.2 µM (top of the series) unless noted. In a few lines: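 AP-1-bla ME-180 cells with beta-lactamase reporter under AP-1 response element, stimulated with EC50 EGF; compounds titrated, 5 hours at 37 degrees Celsius. CCF4 read at 460/530 nm ratio; positive and negative modulators judged by AC50.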

Experiment [2] in a line: Stat Signaling Pathway (AID 446).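 Also: ME-180 cervical cancer cells given 40 pM IL-6 alongside compound; SIE-controlled beta-lactamase reporter measured as 460/530 nm FRET emission ratio; % is scaled to controls: 0 for no effect and ±100 for the full control effect.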 Conditions: ME-180 SIE beta-lactamase reporter, IL-6 stimulated, 5 h; at 17.2 µM (top of the series) unless noted. The procedure, abridged:
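FRET read-out (405 nm excitation, 460/530 nm emission) of a beta-lactamase reporter under a STAT-inducible element in ME-180 cervical carcinoma cells. Cells with compound receive 40 pM IL-6 for 5 h. Values are normalised to AC90 stimulation and AC90 JAK-inhibitor controls.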

In experiment [3] the target is Glucocorticoid receptor (Homo sapiens) (UniProt P04150). Kind of experiment: GR-GFP Redistribution (AID 450;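 active = compounds whose dose series gives a full or clear partial fitted curve of increased nuclear translocation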; also: potency is read from the fitted curve at half-maximal effect).
The target is the same in experiment [4]. The experiment is described as follows: GR-EFC Redistribution (AID 451; calls by dose curve; also: potency is read from the fitted curve at half-maximal effect). Conditions: CHO-K1 GR-EFC translocation, beta-gal luminescence, 2 h. In a few lines: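 Translocation of GR-ED fusion to nuclear EA restores b-gal, read by luminescence after 1 h room-temperature detection. Engineered CHO-K1 biosensor cells, 1,000/well, exposed 2 h at 37 C to titrations up to 46 uM final.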

The target in experiment [5] is Mitogen-activated protein kinase 10 (Mus musculus) (UniProt Q61831). The experiment is described as follows: JNK3 AlphaScreen Assay (AID 530).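 Also: kinase came from lysate of stimulated human HepG2 cells; signal reports phosphorylation of biotinylated GST-cJun 1-79 at Ser73 with 10 µM ATP; % is scaled to controls: 0 for no effect and ±100 for the full control effect.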 In a few lines: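 Kinase buffer: 20 mM Tris-HCl pH 7.6, 10 mM MgCl2, 1 mM DTT, 0.1 mM Na3VO4, 0.01% Tween-20; ATP 10 uM. Substrate biotin-GST-cJun(1-79), enzyme from activated HepG2 lysates. Detection by Ser73 phospho-antibody AlphaScreen.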
Background: In Alpha technology, singlet oxygen from a donor bead excites a nearby acceptor bead.

Experiment [6] has as its target 3',5'-cyclic-AMP phosphodiesterase 4B (Homo sapiens) (UniProt Q07343). Kind of experiment: qHTS Assay for Inhibitors of PDE-IV (AID 607; active = well fitted activation curve with a large enough effect in the main read-out, with a control signal flat, not every such curve was filed as active; also: % of control where 0% means no effect). The procedure, abridged:
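Cell-based read-out of cAMP via a modified cyclic nucleotide-gated channel and membrane potential dye (535/590 nm) in HEK293 cells expressing PDE4 endogenously. Compounds tested up to 22.9 uM final; 100 uM RO 20-1724 reference.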
A general note: Quantitative high-throughput screening tests each substance at several concentrations.

Experiment [7] in a line: qHTS Assay for Identification of Small Molecule Agonists for Hypoxia Response Element Signaling Pathway (AID 914; active = well fitted activation curve with a large enough effect in the signal ratio, with a control signal flat, not every such curve was filed as active; the % refers to the signal ratio; also: potency is read from the fitted curve at half-maximal effect; as to activation: % of control where 0% means no effect). The note with it: ME-180 (cervical carcinoma) HRE-bla reporter, beta-lactamase ratio, CoCl2, 17 h; activation: active compounds read high. The procedure, abridged:
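Positive modulation of EC50 CoCl2-induced hypoxia response element signaling is measured in ME-180 cells with a beta-lactamase reporter. Compounds are titrated, incubation runs 17 hours, and %Activity derives from the blue/green ratio.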

Experiment [8] addresses Guanine nucleotide-binding protein G(i) subunit alpha-1 (Homo sapiens) (UniProt P63096). The experiment is described as follows: qHTS Assay for Inhibitors of RGS12 GoLoco Motif Activity (Green Fluorophore) (AID 879; active = well fitted curve in the direction sought with a large enough effect; an effect the other way counts as inactive or inconclusive;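 also: 0% = labeled peptide with Gαi1 and full inhibition = labeled peptide alone without protein; negative values mean loss of peptide binding seen as reduced polarization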). The procedure, abridged:
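A drop in FITC polarization marked displacement of the FITC-tagged RGS12 GoLoco peptide (10 nM) from Gαi1 (50 nM). Compounds were incubated 10 min at room temperature in Tris pH 7.5 buffer containing 150 mM NaCl, 0.1 mM GDP and 0.05% NP40; unlabeled peptide titration served as control.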

Experiment [9] can be described thus: qHTS Assay for Identification of Small Molecule Agonists for Thrombopoietin (TPO) Signaling Pathway (AID 917; active = well fitted curve in the direction sought with a large enough effect; an effect the other way counts as inactive or inconclusive; also: % is scaled to controls: 0 for no effect and ±100 for the full control effect). The procedure, abridged:
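Stimulation at the TPO EC50 (26 pM final) was used to detect activators. Ba/F3 mouse cells bearing human TPO receptor and a luciferase reporter under the Glycoprotein IIb promoter were exposed to compounds for 24 hrs at 37 C.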

Experiment [10] addresses Muscarinic acetylcholine receptor M1 (Rattus norvegicus) (UniProt P08482). Kind of experiment: qHTS Assay for Antagonists of Acetylcholine Muscarinic M1 Receptor: Kinetic Measurement of Intracellular Calcium Response (AID 943; active = well fitted curve in the direction sought with a large enough effect; an effect the other way counts as inactive or inconclusive; also: nearly all actives have a fitted effect of over 75% in size). In a few lines: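 Read-out: peak over basal Fluo-4 fluorescence, kinetic at 1 Hz for 4 min after EC80 carbachol (100 nM final). Rat M1-CHO cells, dye loaded 1 h at 37C, compound added 10 min before agonist.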

Experiment [11] concerns the target Pyruvate kinase (Leishmania mexicana) (UniProt Q27686). The experiment is described as follows: qHTS Validation Assay for Inhibitors of Leishmania Mexicana Pyruvate Kinase (AID 945; active = well fitted curve in the direction sought with a large enough effect; an effect the other way counts as inactive or inconclusive;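 also: 0% = DMSO only neutral control wells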). The procedure, abridged: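 qHTS eight-point titrations against 0.2 nM LmPYK (E451W) in imidazole buffer pH 7.2 with 0.5 mM PEP, 0.1 mM ADP; 1 h, room temperature. Readout: PKLight luminescence, normalized to neutral DMSO wells.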

Experiment [12] addresses Pyruvate kinase PKM (Homo sapiens) (UniProt P14618). The experiment is described as follows: qHTS Assay for Activators of Human Muscle Pyruvate Kinase (AID 954; active = well fitted curve in the direction sought with a large enough effect, not every such curve was filed as active;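 also: 0% = uninhibited enzyme and -100% = no enzyme or full thiadiazolimine inhibition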). In a few lines: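 ATP production by PKM2 detected via luciferase luminescence after 1 h room-temperature reaction (0.1 nM enzyme, PEP at Km 0.5 mM, ADP 0.1 mM, pH 7.2 imidazole buffer). Inhibition scaled to no-enzyme control; activation referenced to 0.3 nM enzyme wells.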

For experiment [13], the target named is Alpha-galactosidase A (Homo sapiens) (UniProt P06280). The experiment is described as follows: Counterscreen for Glucocerebrosidase Inhibitors: qHTS Assay for Human alpha-Galactosidase at pH 4.5 (AID 992; active = well fitted curve in the direction sought with a large enough effect; an effect the other way counts as inactive or inconclusive; also: 0% is about no effect). The procedure, abridged:
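Fluorogenic 1536-well qHTS at pH 4.5 (citrate, Tween-20): 2 nM enzyme, 80 uM 4-MU-alpha-galactoside, 20 min room temperature, NaOH/glycine stop. Titration 0.7 nM to 77 uM, data normalized to no-enzyme and full-activity controls, Hill-fitted AC50.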

The target of experiment [14] is alpha-glucosidase (Oryza sativa, rice) (UniProt Q653V4). The experiment is described as follows: Counterscreen for Glucocerebrosidase Inhibitors: qHTS Assay for Rice alpha-Glucosidase at pH 5.0 (AID 997; active = well fitted curve in the direction sought with a large enough effect; an effect the other way counts as inactive or inconclusive;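 also: 0% = full activity with enzyme and -100% = basal without enzyme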). In a few lines:
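Endpoint fluorogenic assay at pH 5.0: compounds (0.7 nM to 77 uM) titrated against 4 nM rice enzyme and 400 uM 4-MU-alpha-glucoside for 20 min at room temperature; NaOH/glycine stop, read ex 365/em 440 nm, Hill-fitted AC50.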

Experiment [15] is described as follows: qHTS Assay for Identification of Small Molecule Antagonists for NFkB Signaling Pathway (AID 895; active = well fitted inhibition curve with a large enough effect in the signal ratio, with a control signal flat, not every such curve was filed as active; the % refers to the signal ratio; also: % is scaled to controls: 0 for no effect and ±100 for the full control effect). In a few lines: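 Beta-lactamase reporter read-out (460 and 530 nm emission ratio, 405 nm excitation, 2 hrs substrate loading RT) after 5 hr stimulation with 10 pM TNF alpha in compound-treated NFkB-bla ME-180 cells in low-serum medium.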

Glucocorticoid receptor (Homo sapiens), sequence (P04150 whole entry, looked up, the tested form may be a part): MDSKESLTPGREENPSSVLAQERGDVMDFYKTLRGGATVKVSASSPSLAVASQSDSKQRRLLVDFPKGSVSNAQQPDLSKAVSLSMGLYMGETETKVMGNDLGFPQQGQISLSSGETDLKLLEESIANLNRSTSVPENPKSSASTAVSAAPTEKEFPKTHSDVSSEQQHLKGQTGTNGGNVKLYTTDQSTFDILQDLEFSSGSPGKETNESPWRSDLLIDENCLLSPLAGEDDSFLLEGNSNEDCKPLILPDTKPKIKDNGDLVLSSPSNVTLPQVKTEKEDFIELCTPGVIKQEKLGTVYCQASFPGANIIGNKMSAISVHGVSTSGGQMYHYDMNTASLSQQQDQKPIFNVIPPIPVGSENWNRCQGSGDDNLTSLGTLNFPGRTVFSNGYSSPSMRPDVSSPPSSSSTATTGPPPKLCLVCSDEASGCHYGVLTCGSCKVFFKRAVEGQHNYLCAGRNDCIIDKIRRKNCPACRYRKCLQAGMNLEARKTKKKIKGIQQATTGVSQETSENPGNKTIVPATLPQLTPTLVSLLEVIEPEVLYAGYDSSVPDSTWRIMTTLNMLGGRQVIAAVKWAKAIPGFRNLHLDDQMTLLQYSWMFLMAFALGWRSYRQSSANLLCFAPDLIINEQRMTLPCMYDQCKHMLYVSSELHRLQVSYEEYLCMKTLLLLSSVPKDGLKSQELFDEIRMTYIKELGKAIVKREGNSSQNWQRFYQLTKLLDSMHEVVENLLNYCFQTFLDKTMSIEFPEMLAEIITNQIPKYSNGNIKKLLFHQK
Pyruvate kinase (Leishmania mexicana), sequence (Q27686 2-499 E452W): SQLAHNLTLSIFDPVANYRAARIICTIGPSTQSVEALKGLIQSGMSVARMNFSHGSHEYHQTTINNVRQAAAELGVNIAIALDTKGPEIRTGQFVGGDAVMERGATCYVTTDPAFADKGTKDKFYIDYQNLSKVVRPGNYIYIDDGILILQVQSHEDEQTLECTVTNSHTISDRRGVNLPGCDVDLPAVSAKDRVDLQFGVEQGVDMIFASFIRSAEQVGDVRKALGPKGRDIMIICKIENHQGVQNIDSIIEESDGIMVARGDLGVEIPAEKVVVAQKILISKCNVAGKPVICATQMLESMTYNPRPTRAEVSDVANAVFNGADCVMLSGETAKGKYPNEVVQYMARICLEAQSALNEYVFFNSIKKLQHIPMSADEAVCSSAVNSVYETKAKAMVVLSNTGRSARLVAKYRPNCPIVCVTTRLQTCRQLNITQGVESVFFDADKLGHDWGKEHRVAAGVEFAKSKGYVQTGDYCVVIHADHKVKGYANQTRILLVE
Guanine nucleotide-binding protein G(i) subunit alpha-1 (Homo sapiens), sequence (P63096 whole entry, looked up): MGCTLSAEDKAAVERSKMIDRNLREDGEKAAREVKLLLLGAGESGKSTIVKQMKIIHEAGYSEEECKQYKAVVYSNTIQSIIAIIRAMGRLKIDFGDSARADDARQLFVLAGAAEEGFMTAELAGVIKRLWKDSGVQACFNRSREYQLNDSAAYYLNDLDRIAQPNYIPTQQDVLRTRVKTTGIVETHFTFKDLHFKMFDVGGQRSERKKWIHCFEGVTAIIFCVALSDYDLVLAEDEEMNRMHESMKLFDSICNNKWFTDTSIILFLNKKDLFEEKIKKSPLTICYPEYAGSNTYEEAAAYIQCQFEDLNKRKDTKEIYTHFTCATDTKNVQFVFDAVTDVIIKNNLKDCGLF
Alpha-galactosidase A (Homo sapiens), sequence (P06280 whole entry, looked up): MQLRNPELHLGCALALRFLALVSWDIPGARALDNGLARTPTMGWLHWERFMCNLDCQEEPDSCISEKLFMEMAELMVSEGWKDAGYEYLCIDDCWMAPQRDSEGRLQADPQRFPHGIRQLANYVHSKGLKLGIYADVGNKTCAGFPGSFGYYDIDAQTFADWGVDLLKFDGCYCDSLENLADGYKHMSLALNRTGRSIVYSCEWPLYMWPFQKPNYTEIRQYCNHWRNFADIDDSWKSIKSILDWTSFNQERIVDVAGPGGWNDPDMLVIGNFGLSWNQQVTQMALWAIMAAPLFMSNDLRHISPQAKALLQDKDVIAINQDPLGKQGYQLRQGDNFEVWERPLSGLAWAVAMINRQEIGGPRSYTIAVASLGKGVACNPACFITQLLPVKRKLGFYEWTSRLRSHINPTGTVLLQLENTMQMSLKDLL
3',5'-cyclic-AMP phosphodiesterase 4B (Homo sapiens), sequence (Q07343 whole entry, looked up): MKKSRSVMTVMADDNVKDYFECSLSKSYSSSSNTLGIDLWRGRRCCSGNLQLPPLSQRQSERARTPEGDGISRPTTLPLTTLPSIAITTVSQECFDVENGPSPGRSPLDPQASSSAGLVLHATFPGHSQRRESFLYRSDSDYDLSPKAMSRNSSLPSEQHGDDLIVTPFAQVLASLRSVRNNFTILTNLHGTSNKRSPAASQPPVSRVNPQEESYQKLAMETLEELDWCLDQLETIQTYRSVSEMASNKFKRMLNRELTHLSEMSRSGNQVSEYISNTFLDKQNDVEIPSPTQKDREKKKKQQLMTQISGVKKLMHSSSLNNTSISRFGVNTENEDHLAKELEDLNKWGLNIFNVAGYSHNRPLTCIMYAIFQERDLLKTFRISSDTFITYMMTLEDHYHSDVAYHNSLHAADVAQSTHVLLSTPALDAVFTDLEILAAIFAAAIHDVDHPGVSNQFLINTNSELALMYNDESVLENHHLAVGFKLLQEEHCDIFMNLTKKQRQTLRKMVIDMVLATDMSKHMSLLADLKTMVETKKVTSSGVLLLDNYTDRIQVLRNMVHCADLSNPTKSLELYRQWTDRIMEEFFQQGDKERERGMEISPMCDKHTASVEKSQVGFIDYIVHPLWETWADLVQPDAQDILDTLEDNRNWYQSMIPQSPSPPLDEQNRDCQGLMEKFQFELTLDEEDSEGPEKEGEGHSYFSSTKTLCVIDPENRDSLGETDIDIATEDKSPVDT
Pyruvate kinase PKM (Homo sapiens), sequence (P14618 whole entry, looked up): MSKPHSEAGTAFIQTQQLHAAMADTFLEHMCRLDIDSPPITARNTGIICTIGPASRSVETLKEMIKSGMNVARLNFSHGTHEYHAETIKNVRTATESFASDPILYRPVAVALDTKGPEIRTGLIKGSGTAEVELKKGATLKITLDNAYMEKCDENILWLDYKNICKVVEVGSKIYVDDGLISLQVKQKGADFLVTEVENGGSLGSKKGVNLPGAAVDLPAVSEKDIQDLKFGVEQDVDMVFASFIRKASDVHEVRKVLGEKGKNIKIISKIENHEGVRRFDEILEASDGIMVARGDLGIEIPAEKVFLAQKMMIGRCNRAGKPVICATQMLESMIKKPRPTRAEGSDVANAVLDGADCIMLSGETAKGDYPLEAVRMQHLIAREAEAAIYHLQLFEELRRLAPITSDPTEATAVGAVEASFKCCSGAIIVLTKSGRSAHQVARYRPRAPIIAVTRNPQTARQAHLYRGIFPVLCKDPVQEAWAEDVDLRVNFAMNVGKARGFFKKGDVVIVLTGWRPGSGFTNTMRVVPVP
Muscarinic acetylcholine receptor M1 (Rattus norvegicus), sequence (P08482 whole entry, looked up): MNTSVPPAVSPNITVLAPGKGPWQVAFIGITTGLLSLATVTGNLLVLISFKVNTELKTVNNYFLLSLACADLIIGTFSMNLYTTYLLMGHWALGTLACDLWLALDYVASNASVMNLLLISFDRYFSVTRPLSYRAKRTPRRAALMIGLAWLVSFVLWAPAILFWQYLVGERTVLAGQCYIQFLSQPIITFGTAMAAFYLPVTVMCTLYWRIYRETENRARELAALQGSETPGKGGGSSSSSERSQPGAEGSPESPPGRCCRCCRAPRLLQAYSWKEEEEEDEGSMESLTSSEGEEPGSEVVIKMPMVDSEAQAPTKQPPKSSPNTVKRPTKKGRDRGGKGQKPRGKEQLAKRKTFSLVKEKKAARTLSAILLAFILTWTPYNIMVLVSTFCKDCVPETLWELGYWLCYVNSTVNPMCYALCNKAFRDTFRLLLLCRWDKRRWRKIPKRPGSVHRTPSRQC

With `C[C@H](CCC(=O)O)[C@H]1CC[C@@H]2[C@H]3CC[C@H]4C[C@@H](O)CC[C@@]4(C)[C@H]3CC[C@]21C`, the activity change, negative = inhibition in experiment [1] is 13.9%. Moreover, the activity, negative = inhibition in experiment [2] was -1.14%. In addition, the Potency in [3] and in experiment [4] was over 20.6 µM throughout. The Potency entry in experiment [5] and in experiment [6] was “inactive” each time.
Regarding `COc1ccc(OC)c2c(N)c(C#N)c(C(F)(F)C(F)(F)F)nc12`, in [1], the activity change, negative = inhibition was 5.08%. Further, the activity, negative = inhibition in experiment [2] was 14%. Further, the results for the Potency in experiment [3] and in [7] were over 20.6 µM and 10 µM (active), respectively.
Take `Cc1nc(Sc2cccn2C)c(C(F)(F)F)c(=O)[nH]1`: the activity change, negative = inhibition in [1] is -5.32%. For the same compound, the activity, negative = inhibition in [2] was -1.21%. The Potency in [3] was over 20.6 µM. The activation in [7] is 6.77%.
For the compound `Cc1ccc(CNC(=O)c2cc3c(=O)n4ccccc4nc3n(Cc3ccco3)c2=N)cc1`, the activity change, negative = inhibition in experiment [1] is 5.13%. The activity, negative = inhibition in experiment [2] is 22.1%. In addition, the Potency in [3] was over 20.6 µM; in [7], 5.01 µM (active).
On to `NC[C@@H]1O[C@@H](O[C@H]2[C@@H](O)[C@H](O[C@@H]3[C@H](O)[C@H](N)C[C@H](N)[C@H]3O[C@@H]3O[C@@H](CO)[C@H](O)[C@H](O)[C@@H]3N)O[C@H]2CO)[C@H](N)[C@H](O)[C@@H]1O`, for which, in experiment [1], the activity change, negative = inhibition was 7.75% [at 38 µM]. In experiment [2], the activity, negative = inhibition was -13.5% [at 38 µM]. In addition, the Potency in experiment [3] and in experiment [4] was over 46 µM each time. In addition, the Potency result in experiment [6], in [9], in experiment [10] and in experiment [11] was “inactive” each time. In addition, the call in experiment [8], in [12], in [13] and in [14] was inactive.
For `Cc1ccccc1C(=O)c1ccc2c(c1)n(C)c(=O)n2C`, in [1], the activity change, negative = inhibition is 4.88%. Moreover, the activity, negative = inhibition in experiment [2] was -15.6%. Also, in experiment [3], the Potency is over 20.6 µM. Also, the activation in experiment [7] is -17.8%.
As to `CC(=O)O[C@@H]1[C@H]([N+]2(C)CCCCC2)C[C@@H]2[C@@H]3CC[C@@H]4C[C@@H](OC(C)=O)[C@H]([N+]5(C)CCCCC5)C[C@@]4(C)[C@H]3CC[C@]21C`, the activity change, negative = inhibition in experiment [1] is 13.6% [at 38 µM]. In addition, in experiment [2], the activity, negative = inhibition was 18.1% [at 38 µM]. Also, in [3], the Potency was over 46 µM. Moreover, the Potency result in experiment [5], in experiment [15], in experiment [9] and in experiment [11] was “inactive” throughout. In addition, the result in [8], in experiment [12], in experiment [13] and in experiment [14] was inactive.
Regarding `CCc1nc(N2CCCC2)c(C#N)c2c1CCCC2`, in experiment [1], the activity change, negative = inhibition is -16.4%. The activity, negative = inhibition in [2] was -19.9%. The Potency in [3] is over 20.6 µM. Further, the activation in experiment [7] is -12%.

The values are drawn from PubChem BioAssay (NCATS).
